In all, about 410,000 compounds went through this assay and about 2,000 (0.49%) were called active. About 8% were inconclusive and are not listed. Calls follow the shape of the full dose curve; tested in HEK293 reporter line. Only a selection was taken, and actives are over-represented in it overall.
Potency is read from the fitted curve at half-maximal effect.

This experiment can be described thus: qHTS Assay for Foot and Mouth Disease Virus Antivirals: Primary Screen against the MLPCN compound library. Also: nearly all actives have a fitted effect of over 55% in size. As to conditions: FMDV antiviral cell-based qHTS; series mostly up to 57.9 µM; activity, negative = inhibition: at the top concentration. A general note: qHTS replaces the single test concentration by a dilution series.
Turning to `COCC(=O)N1CCC2(CC1)CCN(c1ccc(-c3ccccc3)cc1)CC2`, the “activity, negative = inhibition” value is -32.7% (inactive).
Same read-out and setting: the same measure for `CC(C)(C)NC(=O)NC(=O)CN1CCN(C(c2ccccc2)c2ccccc2)CC1`: -40.2% (inactive).
The same measure, in the same setting: to `COc1ccccc1CN1C(=O)c2cccc3cccc(c23)C1=O` belongs -31% (inactive).
For the compound `O=c1c2cnn(-c3ccccc3)c2ncn1Cc1ccccc1`, the “activity, negative = inhibition” value was -37.6% (inactive).
On the same count and under the same terms, the same measure for `COc1ccc(-c2cccc([C@H]3[C@@H]4C=CC[C@@H](C)[C@@H]4C(=O)N3Cc3ccccc3)c2)cc1`: -37.7% (inactive); for `Cc1ccc(Cl)cc1NC(=O)c1cc2ccccc2cc1O`: -20.1% (inactive).
As to `Cc1oc(-c2ccc(Cl)cc2)nc1CN1CCCC(C(=O)NCc2cccnc2)C1` (centres undefined), the “activity, negative = inhibition” value is -20.1% (inactive).
On the same count and under the same terms, the same measure for `O=C(COc1ccc(Oc2ccccc2)cc1)NCc1cn2ccccc2n1`: -32.5% (inactive); for `CC(C)CC(=O)Nc1ccccc1N1CCN(c2ccccc2)CC1`: -32% (inactive).
As to `CS(=O)(=O)c1ccc(C(=O)OCC(=O)NCc2cccs2)cc1[N+](=O)[O-]`, the Potency is 25.1 µM (active).
The same measure, in the same setting: to `O=C(/C=C/c1cccs1)c1cc(Cl)ccc1OC(=O)N1CCOCC1` belongs 17.8 µM (active).
Turning to `CCOc1ccc(Nc2c3c(nc4nncn24)CCC3)cc1`, the “activity, negative = inhibition” value is -34.4% (inactive).
The same measure, in the same setting: to `COc1cccc(C(=O)Nc2cccc(-c3nnc(-c4ccccc4)o3)c2)c1` belongs -69.2% (inactive).
Turning to `Cc1cccc(C(=O)O/N=C(\N)c2ccccn2)c1`, the Potency was 8.91 µM (active).
With `COc1ccc2c(Cl)c(C(=O)OCC(=O)c3ccc4c(c3)NC(=O)CO4)sc2c1Cl`, the “activity, negative = inhibition” value is -31% (inactive).
Still for that read-out and setting: to `COc1cc(OC)c(OC)cc1CN1CCc2nc(N3CCN(c4ncccn4)CC3)ncc2C1` belongs -25.8% (inactive).
Same read-out and setting: to `Cn1c(=O)[nH]c(=O)c2c1nc(NCc1ccccc1)n2CCCc1ccccc1` belongs -45.3% (inactive); to `CCc1nnc(NC(=O)CSc2nc(-c3ccccc3)cc(-c3ccc(F)cc3)c2C#N)s1`, 135% (inactive).
Still for that read-out and setting: to `Cc1nn2cnnc2c(C)c1Cc1ccc(Cl)cc1` belongs -30.8% (inactive); to `Cc1cc(C)n2nc(C)c(-c3ccc(Cl)cc3)c2n1`, -32.5% (inactive).
On to `CCC1CCCCN1CCCCOc1cccc(Cl)c1` (centres undefined), for which the “activity, negative = inhibition” value was -32.7% (inactive).
Same read-out and setting: to `CCCN1C(=O)c2cc(C(=O)Nc3ccccc3OC)ccc2C1Nc1ccccc1OC` (centres undefined) belongs -38.9% (inactive).
Turning to `Cn1c(=O)[nH]c(=O)c2c1nc(N1CCCCC1)n2CC(O)COc1ccc([N+](=O)[O-])cc1` (centres undefined), the Potency was 10 µM (active).
As for `CCc1ccc2oc(-c3cc(N)ccc3Cl)nc2c1`, the Potency is 17.8 µM (active).
For the compound `Cn1c(=O)c2c(SCC(=O)N3CCN(c4ccccc4)CC3)nc(C3CC3)nc2n(C)c1=O`, the “activity, negative = inhibition” value is -43.8% (inactive).
Still for that read-out and setting: to `CCOc1cccc(C(=O)Nc2ccc(S(=O)(=O)N(Cc3ccccc3)c3ccccc3)cc2)c1` belongs -35.6% (inactive).
For the compound `O=C(/C=C/c1ccco1)N1CCN(C/C=C/c2ccccc2)CC1`, the “activity, negative = inhibition” value is -36.1% (inactive).
Still for that read-out and setting: to `COc1ccc2nc(C)cc(SCC(=O)N/N=C/c3c(OC)ccc4ccccc34)c2c1` belongs -36.7% (inactive).
`O=C(CN1CCN(S(=O)(=O)c2ccc(Cl)cc2)CC1)Nc1ccc2c(c1)OCCO2`: the “activity, negative = inhibition” value was -35% (inactive).
The same measure, in the same setting: the same measure for `COc1ccc(C(=O)NCc2cc(C)nc3ccccc23)cc1`: -41.5% (inactive).
Regarding `COc1ccc(-c2noc(CCCC(=O)NC3CCCC3)n2)cc1`, the “activity, negative = inhibition” value was -30.2% (inactive).
Still for that read-out and setting: to `CC1CCCCN1C(=O)CSc1c2c(nc3cc(Cl)ccc13)CCCC2` (centres undefined) belongs -37.7% (inactive).
Consider `Cc1ccc2nc(NC(=O)c3ccco3)sc2c1`, for which the Potency is 12.6 µM (active).
`CC(C)(C)c1ccc(C(=O)Nc2nnc(SCC(=O)NCC3CCCO3)s2)cc1` (centres undefined): the Potency was 14.1 µM (active).
In the case of `Cc1cccc(C(=O)n2c(=S)nc3cc(C)ccn32)c1`, the Potency was 11.2 µM (active).
On to `CCc1nnc(NC(=O)c2cccc(C(=O)Nc3nnc(CC)s3)n2)s1`, for which the “activity, negative = inhibition” value is -20% (inactive).
On the same count and under the same terms, the same measure for `O=C(CN1CCN(S(=O)(=O)c2cc(C(F)(F)F)ccc2Cl)CC1)N1CCc2ccccc2C1`: -35.1% (inactive).
For the compound `CCCCCCCCCCC[N+](C)(C)CC/C=C1/c2ccccc2Sc2ccc(Cl)cc21`, the “activity, negative = inhibition” value was -31.5% (inactive).
Same read-out and setting: the same measure for `Cc1c(NC(=O)CN2CCN(c3cccc(Cl)c3)CC2)c(=O)n(-c2ccccc2)n1C`: -31.9% (inactive); for `COc1cc2c(cc1OC)CN(C(=O)c1cc(Cl)nc(Cl)c1)CC2`: -38.8% (inactive).
On the same count and under the same terms, to `CCN(CC)S(=O)(=O)c1cc(-c2nnc(Nc3ccc(OC)c(C(N)=O)c3)c3ccccc23)ccc1C` belongs -31% (inactive).
Same read-out and setting: to `O=C(c1ccc2c(c1)N(Cc1ccccc1F)C(=O)c1ccccc1S2=O)N1CCN(c2ccccc2)CC1` (centres undefined) belongs -37.1% (inactive); to `CC(=O)Nc1ccc(S(=O)(=O)N(C)CC(=O)Nc2ccc(Br)cc2F)cc1`, -32.1% (inactive).
`CCc1ccc(-n2c(=O)c3c4c(sc3n(CC(=O)N3CCCCC3CC)c2=O)CCC4)cc1` (centres undefined): the “activity, negative = inhibition” value was -31.9% (inactive).
Same read-out and setting: the same measure for `Cc1ccc(CS(=O)(=O)c2ncc(Cl)c(C(=O)Nc3nc4ccc(F)cc4s3)n2)cc1`: -48.8% (inactive).
Same read-out and setting: the same measure for `COc1ccccc1OCC(=O)Nc1cc(S(=O)(=O)N2CCCCC2)ccc1N1CCCCC1`: -33.5% (inactive); for `CCOC(=O)C1CCN(S(=O)(=O)c2cccc(C(=O)Nc3ccccc3)c2)CC1`: -33.4% (inactive).
Same read-out and setting: to `O=C(O)c1ccnc(Cl)c1` belongs -30.7% (inactive).
Take `COc1cc(NS(=O)(=O)c2ccc(C)cc2C)cc(OC)c1OC`: the Potency was 20 µM (active).
Turning to `CCC1(c2ccc(F)cc2)NC(=O)N(CC(=O)Nc2cc(S(=O)(=O)N(C)C)ccc2Cl)C1=O` (centres undefined), the “activity, negative = inhibition” value is -31.6% (inactive).
The same measure, in the same setting: the same measure for `Cc1ccc(-n2ncc3c(N4CCN(c5ccc(F)cc5)CC4)ncnc32)cc1`: -27.8% (inactive).
Regarding `Cc1ccc(-c2cc(-c3ccc(F)cc3)nc(N)c2C#N)o1`, the “activity, negative = inhibition” value was -34.5% (inactive).
The same measure, in the same setting: the same measure for `C=CCn1c(SCc2nc3c(c(=O)[nH]c(=O)n3CCCC)n2CCC)nnc1-c1ccccc1`: -30.8% (inactive).
Still for that read-out and setting: the same measure for `O=C1NC(=O)N(c2ccc3c(c2)OCO3)C(=O)/C1=C/c1ccsc1`: -40.4% (inactive); for `CCCNS(=O)(=O)c1cc(Br)cc2c1N(C(=O)CC)CC2`: 109% (inactive).
The same measure, in the same setting: to `COc1ccc2c(c1OC)C(=O)N1c3ccccc3C(=O)N(c3ccccc3F)C21` (centres undefined) belongs -36.1% (inactive).
Regarding `CCOc1ccc(-c2nnc(-c3cccs3)o2)cc1`, the Potency was 15.8 µM (active).
As to `COc1cccc2cc(C(=O)Nc3cccc(C)n3)c(=O)oc12`, the Potency is 8.91 µM (active).
Take `O=C(Oc1ccc(-c2nc(-c3ccccn3)no2)cc1)c1ccccc1`: the Potency was 14.1 µM (active).
As for `c1ccc2sc(NN=C3CCCCCC3)nc2c1`, the Potency was 15.8 µM (active).
On to `CCOc1ccc(/C=C2\CCc3ccccc3C2=O)cc1`, for which the Potency is 20 µM (active).
For `Cn1c(=O)cc(SCC(=O)N2CCN(c3ccccc3)CC2)c2ccccc21`, the “activity, negative = inhibition” value was -29% (inactive).
As for `Cc1ccccc1-c1ccnc2c(-c3ccc(F)cc3)c(C)nn12`, the Potency was 28.2 µM (active).
Take `COc1cc(SC)ccc1C(=O)Nc1ccccn1`: the Potency is 17.8 µM (active).
Take `COc1cccc(-n2cnc3scc(-c4cccs4)c3c2=O)c1`: the “activity, negative = inhibition” value was -33.2% (inactive).
Take `C/C(N)=C(/C#N)C(=O)CSc1nc2ccc(C)cc2[nH]1`: the Potency was 22.4 µM (active).
Regarding `CN1/C(=C\C(=O)c2ccco2)C(C)(C)c2ccccc21`, the “activity, negative = inhibition” value was -42.8% (inactive).
`Cc1ccc(C)c(N2CCN(C(=O)c3ccc(N4CCCC4=O)cc3)CC2)c1`: the “activity, negative = inhibition” value was -31.6% (inactive).
Turning to `COc1cccc(-n2c(=O)c3c(C)c(C(=O)N(C)C)sc3n(Cc3ccc(F)cc3Cl)c2=O)c1`, the “activity, negative = inhibition” value is -30% (inactive).
The same measure, in the same setting: to `CCOC(=O)c1ccc[n+](C(C)C(=O)c2ccc(-c3ccccc3)cc2)c1` (centres undefined) belongs -34.3% (inactive); to `CC1c2cc3c(cc2CCN1C(=O)c1ccc(C(F)(F)F)cc1)OCCCO3` (centres undefined), -34.3% (inactive); to `COc1ccc(NC(=O)Nc2c(O)ccc3ccccc23)cc1`, 132% (inactive).
On to `NC(=O)[C@@H]1CC2(CC(c3cccc(NC(=O)CC(c4ccccc4)c4ccccc4)c3)=NO2)CN1C(=O)COc1ccc(Cl)cc1` (some centres undefined), for which the “activity, negative = inhibition” value was -32.3% (inactive).
Turning to `CN(C)S(=O)(=O)N1CCc2ccc(NC(=O)c3ccc(C(F)(F)F)cc3)cc2C1`, the “activity, negative = inhibition” value was -41% (inactive).
Same read-out and setting: the same measure for `COc1ccc(CN2CCNC(=O)C2CC(=O)N(C)Cc2ccno2)c(F)c1` (centres undefined): -25.3% (inactive).
Take `Cn1c2ccccc2c(=O)c2ccc(C#CC3(O)CCCCC3)cc21`: the Potency was 17.8 µM (active).
For `COc1cccc(-n2c(/C=C\c3ccc(Cl)cc3)nc3ccccc3c2=O)c1`, the “activity, negative = inhibition” value is -32.4% (inactive).
The same measure, in the same setting: the same measure for `Cc1cc(S(=O)(=O)N2CCN(c3ccccc3F)CC2)ccc1-n1cnnn1`: -37.1% (inactive); for `Cc1ncsc1CCC(=O)N1CCCC(c2nc(-c3ccncc3)ncc2-c2ccccc2)C1` (centres undefined): -30.6% (inactive).
With `COc1ccc(S(=O)(=O)N2CCCN(CCC(=O)Nc3cccc(C(F)(F)F)c3)CC2)cc1`, the “activity, negative = inhibition” value was -27.1% (inactive).
Take `Cc1ccc(C2=Nc3ccccc3NC(c3ccncc3)=N2)cc1`: the “activity, negative = inhibition” value is -31% (inactive).
The same measure, in the same setting: to `CC1(c2nnc(-c3ccncc3)o2)CC(c2ccc([N+](=O)[O-])cc2)=NO1` (centres undefined) belongs -40.5% (inactive).
`C=C1C(C)C2C(Cc3ccccc3)NC(=O)C23OC(=O)/C=C/C(O)CCCC(C)C/C=C/C3C1O` (centres undefined): the “activity, negative = inhibition” value was -34.8% (inactive).
For `CN(C)c1ccc(-c2nc3ccccc3c(=O)[nH]2)cc1`, the Potency is 20 µM (active).
Take `Cc1ccc(Nc2sc(C(=O)c3ccccc3)c(N)c2C(=O)Nc2ccc(Cl)cc2)cc1`: the Potency is 15.8 µM (active).
Regarding `O=S(=O)(Nc1ccc2ccccc2n1)c1ccc2c(c1)CCO2`, the “activity, negative = inhibition” value was 113% (inactive).
On the same count and under the same terms, to `O=C(Nc1ccc(F)cc1F)c1ccc2c(c1)[nH]c(=O)n2Cc1ccc(F)cc1` belongs -32.6% (inactive).
On to `Cc1sc(NC(=O)c2ccccc2)c(C(=O)c2ccccc2)c1C`, for which the “activity, negative = inhibition” value is -34% (inactive).
On the same count and under the same terms, to `Cc1cccc(OCCCCn2nnc3sc4c(c3c2=O)CCC(C)C4)c1` (centres undefined) belongs -31.6% (inactive).
Consider `COc1cc(CNCc2ccccn2)ccc1OCc1ccccc1Cl`, for which the “activity, negative = inhibition” value was -36.2% (inactive).
Still for that read-out and setting: to `COc1ccccc1C(CNC(=O)c1ccc(-c2ccccc2Cl)o1)N1CCCC1` (centres undefined) belongs -35.2% (inactive); to `CCn1c(SCC(=O)N/N=C/c2c[nH]c3ccccc23)nnc1-c1ccc(Cl)cc1`, -32.6% (inactive); to `COc1cc2c(cc1NC(=O)c1cc(-c3ccncc3)nc3ccccc13)oc1ccccc12`, -31.8% (inactive).
Same read-out and setting: the same measure for `COC(=O)c1ccc(CSc2ncnc3ccccc23)o1`: -30.7% (inactive).
Turning to `Cc1nnc(SCC(=O)N2CCCC2)n1-c1ccc(F)cc1`, the “activity, negative = inhibition” value was -42.8% (inactive).
The same measure, in the same setting: the same measure for `CC(C)C1NC(=S)N(C2CCCCC2)C1=O` (centres undefined): -26.9% (inactive); for `Cc1cc[n+](CC(=O)c2ccc(NC(=O)c3ccccc3)cc2)c2ccccc12`: -32% (inactive); for `COc1ccc(-c2cc3c(=O)n(CC(=O)Nc4cccc(Cl)c4)nc(C)n3n2)cc1`: -34.4% (inactive).
Regarding `COc1ccccc1-c1noc(-c2ccc(N3CCN(c4ccccc4)CC3)c([N+](=O)[O-])c2)n1`, the “activity, negative = inhibition” value was -38.3% (inactive).
